Data taken from the supplement of paper PMC9135407.
Values joined by “and” are separate entries in the source; they are usually repeats but may differ in a detail not shown here. Equal entries are not always repeated. Structures can show the parent of a compound that is named as a salt. Among all 5,800 compounds or so, about 620 (11%) showed activity. The entries come from a sample that favours actives as a whole. Values without a mark were called inactive.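 Rule for the calls: active = score above a cut-off or among the top three wells of a plate; in these data no inactive exceeds 0.85.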

Tested on: primary human hepatic stellate cells (donor 1)
Assay: scaled lipid accumulation score (0 = DMSO-like, 1 = nortriptyline-like); higher = stronger HSC inactivation (lipid re-accumulation), active = hit call of the paper
Conditions: 48 h
[1] = library stock concentration: 10 mM
[2] = library stock concentration: 3.33 mM
[3] = library stock concentration: 400 uM
[4] = library stock concentration: 2 mM
[5] = library stock concentration: 1 mM
[6] = library stock concentration: 80 uM

CN(C)CCOc1cc(-c2cn[nH]c2)ccc1NC(=O)C1COc2ccccc2O1 (centres undefined) [listing 1 of 2 here]
scaled lipid accumulation score [1]: 1.08 (active)

O=C(Nc1ccc(-c2cn[nH]c2)cc1)C1COc2ccccc2O1 (centres undefined) [Rho Kinase Inhibitor V]
scaled lipid accumulation score [2]: ≤ 0

CN(C)CCOc1cc(-c2cn[nH]c2)ccc1NC(=O)C1COc2ccccc2O1 (centres undefined) [listing 2 of 2 here]
scaled lipid accumulation score [3]: ≤ -0.005
scaled lipid accumulation score [4]: 0.383

CCCCCCCCCCCCCCCCCC=CC(=O)O [.DELTA.2-cis Eicosenoic Acid]
scaled lipid accumulation score [5]: 0.011

CCCCC/C=C\C/C=C\CC/C=C\CCCC(=O)OCC [Pinolenic Acid ethyl ester]
scaled lipid accumulation score [5]: ≤ 0

CC[C@]1(O)C[C@H]2CN(CCc3c([nH]c4ccccc34)[C@@](C(=O)OC)(c3cc4c(cc3OC)N(C)[C@H]3[C@@](O)(C(N)=O)[C@H](O)[C@]5(CC)C=CCN6CC[C@]43[C@@H]65)C2)C1.O=S(=O)(O)O
scaled lipid accumulation score (library stock concentration: 9.7 mM): 1.52 (active)

CCCCC[C@H](O)/C=C/[C@@H]1[C@H]2C/C(=C/CCCC(=O)O)C[C@H]2C[C@H]1O [Carbacyclin]
scaled lipid accumulation score [5]: ≤ -0.021

N=C(N)c1ccc(N2CCN(C3CCN(CC(=O)O)CC3)CC2)cc1
scaled lipid accumulation score [1]: ≤ -0.006

CCCCCCCCCCCCC/C=C/[C@@H](O)[C@H](CO)NC(=O)CCCCC [C-6 Ceramide]
scaled lipid accumulation score [5]: ≤ 0

CCCCC/C=C\C/C=C\C/C=C\C/C=C\CCCCN1C(=O)C=CC1=O [N-Arachidonyl Maleimide]
scaled lipid accumulation score [5]: ≤ 0

CCCCC[C@H](O)CC(=O)CCc1ccc(O)c(OC)c1 [6-Gingerol]
scaled lipid accumulation score (library stock concentration: 17 mM): ≤ -0.014

Cc1c(-c2cnccn2)ssc1=S [Oltipraz]
scaled lipid accumulation score (library stock concentration: 8.8 mM): 0.01

N[C@H](CO)C(=O)O [D-Serine]
scaled lipid accumulation score [1]: ≤ 0

C(=C(/CC1)\CCN1C)(/c2c3cccc2)\c4c(cccc4)C=C3.Cl [Cyproheptadine hydrochloride]
scaled lipid accumulation score [1]: 0.933 (active)

CN1CCC(=C2c3ccccc3Sc3ccccc32)CC1 [Pimethixene maleate]
scaled lipid accumulation score: 0.65
scaled lipid accumulation score [1]: 0.656

CN1CCC(=C2c3ccccc3C=Cc3ccccc32)CC1
scaled lipid accumulation score [1]: 1.32 (active)

CN1CCC(=C2c3ccccc3CCc3cccnc32)CC1
scaled lipid accumulation score [1]: 0.464

CN1CCC(=C2c3ccccc3C=Cc3ccccc32)CC1 [Cyproheptadine HCl]
scaled lipid accumulation score [2]: 0.629
scaled lipid accumulation score [1]: 0.63

Cl.C(=C(\CCN(C)C1)/C1)(/c2c(cccc2)C=C3)\c4c3cccc4 [Cyproheptadine hydrochloride]
scaled lipid accumulation score: 0.968 (active)

CN1CCC(=C2c3ccccc3C=Cc3ccccc32)CC1 [Cyproheptadine hydrochloride]
scaled lipid accumulation score (library stock concentration: 6.2 mM): 0.686

CN1CCC(=C2c3ccccc3CCc3cccnc32)CC1 [Azatadine dimaleate]
scaled lipid accumulation score [2]: 0.004
scaled lipid accumulation score [1]: 0.221

Cl[H].CN1CC\C(=C(/c2c(cccc2)C=C3)\c(cccc4)c34)\CC1 [Cyproheptadine hydrochloride]
scaled lipid accumulation score [1]: 1.04 (active)

CN1CCC(=C2c3ccccc3C=Cc3ccccc32)CC1 [Cyproheptadine]
scaled lipid accumulation score (library stock concentration: 7 mM): 0.351

C#C[C@]1(OC(C)=O)CC[C@H]2[C@@H]3CCC4=CC(=NO)CC[C@@H]4[C@H]3CC[C@@]21CC (mixture of isomers) [Norgestimate]
scaled lipid accumulation score (library stock concentration: 5.4 mM): ≤ 0

CC1COCCN1c1cc(C2(S(C)(=O)=O)CC2)nc(-c2cccc3[nH]ccc23)n1 (centres undefined)
scaled lipid accumulation score [2]: ≤ 0
scaled lipid accumulation score [1]: ≤ -0.001

CCCCC(F)(F)[C@@]1(O)CC[C@H]2[C@@H](CC(=O)[C@@H]2CCCCCCC(=O)O)O1 [Lubiprostone]
scaled lipid accumulation score [2]: ≤ 0
scaled lipid accumulation score [1]: ≤ 0

CCCCC/C=C\C/C=C\CCCCCCCC(=O)OCC(O)CO (centres undefined) [1-Linoleoyl Glycerol]
scaled lipid accumulation score [5]: ≤ 0

C=C1C[C@H](O)[C@H](C/C=C\CCCC(=O)O)[C@H]1/C=C/[C@@H](O)CCCCC [11-deoxy-11-methylene Prostaglandin D2]
scaled lipid accumulation score [5]: ≤ 0

CCC(C)C(COC(Cc1ccccc1)C(=O)NC(CCS(C)(=O)=O)C(=O)OC(C)C)NCC(N)CS (centres undefined)
scaled lipid accumulation score (library stock concentration: 7.9 mM): 0.195

CC(C)(C)CC(C)(C)c1cc(Cc2cc(C(C)(C)CC(C)(C)C)cc(-n3nc4ccccc4n3)c2O)c(O)c(-n2nc3ccccc3n2)c1
scaled lipid accumulation score [1]: ≤ 0

CCCCC[C@@H](O)[C@H]1C(=O)O[C@H](C)[C@@H](O)/C=C/C=C/C=C/C=C/C=C(\C)[C@@H](O)C[C@H](O)C[C@H](O)C[C@H](O)C[C@H](O)C[C@H](O)C[C@@H]1O [Filipin]
scaled lipid accumulation score (library stock concentration: 3.1 mM): 0.029

CCCCC[C@@H](O)[C@H]1C(=O)O[C@H](C)[C@@H](O)/C=C/C=C/C=C/C=C/C=C(\C)[C@@H](O)C[C@H](O)C[C@H](O)C[C@H](O)C[C@H](O)C[C@H](O)C[C@@H]1O [Filipin III]
scaled lipid accumulation score [5]: 0.021

COc1ccc2c(c1)c(CC(=O)SC[C@H](NC(C)=O)C(=O)OCCCCO[N+](=O)[O-])c(C)n2C(=O)c1ccc(Cl)cc1 [NO-Indomethacin]
scaled lipid accumulation score [5]: ≤ 0

C[C@@H]1C[C@H]2[C@@H]3CCC4=CC(=O)C=C[C@]4(C)[C@@]3(Cl)[C@@H](O)C[C@]2(C)[C@@]1(OC(=O)c1ccco1)C(=O)CCl [Mometasone furoate]
scaled lipid accumulation score: 0.136
scaled lipid accumulation score [2]: 0.086
scaled lipid accumulation score [1]: 0.519

COc1cc(Nc2c(C#N)cnc3cc(OCCCN4CCN(C)CC4)c(OC)cc23)c(Cl)cc1Cl [Bosutinib (SKI-606) (0.4 mM)]
scaled lipid accumulation score [3]: ≤ -0.005

CCN1CCC(n2cc(CNc3cc(Cl)c4ncc(C#N)c(Nc5ccc(F)c(Cl)c5)c4c3)nn2)CC1 [listing 1 of 2 here]
scaled lipid accumulation score [1]: 1.15 (active)

CCN1CCC(n2cc(CNc3cc(Cl)c4ncc(C#N)c(Nc5ccc(F)c(Cl)c5)c4c3)nn2)CC1 [listing 2 of 2 here]
scaled lipid accumulation score [6]: ≤ -0.009
scaled lipid accumulation score [3]: ≤ -0.009
scaled lipid accumulation score [4]: ≤ -0.009

COc1cc(Nc2c(C#N)cnc3cc(OCCCN4CCN(C)CC4)c(OC)cc23)c(Cl)cc1Cl [Bosutinib]
scaled lipid accumulation score [6]: ≤ -0.016
scaled lipid accumulation score [3]: ≤ -0.016
scaled lipid accumulation score [4]: ≤ -0.016
scaled lipid accumulation score [1]: ≤ -0.016

COc1cc(Nc2c(C#N)cnc3cc(OCCCN4CCN(C)CC4)c(OC)cc23)c(Cl)cc1Cl [Bosutinib (SKI-606)]
scaled lipid accumulation score [2]: 0.374
scaled lipid accumulation score [1]: 0.395

COc1cc(Nc2c(C#N)cnc3cc(OCCCN4CCN(C)CC4)c(OC)cc23)c(Cl)cc1Cl [Bosutinib (SKI-606) (2 mM)]
scaled lipid accumulation score [4]: 0.096

COc1cc(Nc2c(C#N)cnc3cc(OCCCN4CCN(C)CC4)c(OC)cc23)c(Cl)cc1Cl [Bosutinib (SKI-606) (10 mM)]
scaled lipid accumulation score [1]: 0.388

CC(C)c1ccccc1S(=O)(=O)c1cc(N)c2ncccc2c1[N+](=O)[O-]
scaled lipid accumulation score [1]: 0.26

O=C(O)COc1ccc(C(=O)c2cccs2)c(Cl)c1Cl [Tienilic Acid]
scaled lipid accumulation score [5]: ≤ 0

CC(C)c1ccc(C(=O)c2cccs2)c(SCCCCCCCCN(C)C)n1.O=C(O)C(=O)O
scaled lipid accumulation score [1]: 1.24 (active)

CC(C(=O)O)c1ccc(C(=O)c2cccs2)cc1 (centres undefined) [Suprofen]
scaled lipid accumulation score: ≤ 0
scaled lipid accumulation score [2]: ≤ 0
scaled lipid accumulation score (library stock concentration: 7.7 mM): ≤ 0
scaled lipid accumulation score [1]: 0.024 and ≤ 0

CC12CCC(CC1=O)C2(C)C (centres undefined) [Camphor (1r)]
scaled lipid accumulation score (library stock concentration: 13.1 mM): ≤ -0.001

CO[C@H]1O[C@@H]2O[C@@]3(C)CC[C@H]4[C@H](C)CC[C@@H]([C@H]1C)[C@@]24OO3
scaled lipid accumulation score [1]: ≤ 0

CO[C@H]1O[C@@H]2O[C@@]3(C)CC[C@H]4[C@H](C)CC[C@@H]([C@H]1C)[C@@]24OO3 [Artemether]
scaled lipid accumulation score [2]: ≤ 0
scaled lipid accumulation score [1]: ≤ 0 and 0.024

CN1CC[C@@H](c2c(O)cc(O)c3c(=O)cc(-c4ccccc4Cl)oc23)[C@@H]1CO
scaled lipid accumulation score [2]: ≤ -0.009
scaled lipid accumulation score [1]: 0.465

CS(=O)(=O)c1ccc(-c2cnc(N)c(C(=O)Nc3ccccc3)n2)cc1 [listing 1 of 2 here]
scaled lipid accumulation score [6]: 0.017
scaled lipid accumulation score [3]: ≤ 0
scaled lipid accumulation score [4]: ≤ 0
scaled lipid accumulation score [2]: 0.225
scaled lipid accumulation score [1]: 0.489

CS(=O)(=O)c1ccc(-c2cnc(N)c(C(=O)Nc3ccccc3)n2)cc1 [listing 2 of 2 here]
scaled lipid accumulation score [1]: 0.907 (active)

CN1CCN(S(=O)(=O)c2ccc(-c3cnc(N)c(C(=O)Nc4cccnc4)n3)cc2)CC1 [listing 1 of 2 here]
scaled lipid accumulation score [2]: 0.821

CN(C)c1nc(N)c(C(=O)Nc2cccnc2)nc1Cl [ACDPP hydrochloride]
scaled lipid accumulation score [1]: ≤ -0.001

CN1CCN(S(=O)(=O)c2ccc(-c3cnc(N)c(C(=O)Nc4cccnc4)n3)cc2)CC1 [listing 2 of 2 here]
scaled lipid accumulation score [1]: 1.02 (active)

CS(=O)(=O)c1ccc(C(=O)Nc2ccc(Cl)c(-c3ccccn3)c2)c(Cl)c1 [Vismodegib (GDC-0449)]
scaled lipid accumulation score [2]: 0.002
scaled lipid accumulation score [1]: ≤ 0

Cl.O=C([O-])c1ccc(-c2c3nc(c(-c4ccc(C(=O)O)cc4)c4nc(c(-c5ccc(C(=O)O)cc5)c5ccc([nH]5)c(-c5ccc(C(=O)[O-])cc5)c5ccc2[n-]5)C=C4)C=C3)cc1.[Mn+3] [MnTBAP chloride]
scaled lipid accumulation score (library stock concentration: 5.7 mM): ≤ -0.012

Cc1cn([C@H]2O[C@@H](CO)[C@H](O)[C@H]2F)c(=O)[nH]c1=O [Clevudine]
scaled lipid accumulation score [2]: ≤ 0
scaled lipid accumulation score [1]: ≤ 0

O=C(CCC/C=C\C[C@H]1C(=O)C[C@@H](O)C1/C=C/[C@@H](O)CCc1ccccc1)NC(CO)CO (some centres undefined) [17-phenyl trinor Prostaglandin E2 serinol amide]
scaled lipid accumulation score [5]: ≤ 0

NC(=O)N[C@@H](CCC(=O)O)C(=O)O
scaled lipid accumulation score [1]: ≤ 0
